Results from PubChem BioAssay AID434992 (The Scripps Research Institute Molecular Screening Center, 2010).
Active and inactive are the calls of the source. No rule for the calls is given here.

Test: PubChem AID 434992

**Q.** Which outcome does the source give for `FC(F)(F)c1ccc2c(c1)Nc1ccccc1S2` here?
**A.** Its outcome is “inactive”.
